{
  "source": "PubChem BioAssay",
  "data": [
    {"molecular_target": "Neurogenic locus notch homolog protein 3 (Homo sapiens) (UniProt Q9UM47)", "sequence (Q9UM47 whole entry, looked up)": "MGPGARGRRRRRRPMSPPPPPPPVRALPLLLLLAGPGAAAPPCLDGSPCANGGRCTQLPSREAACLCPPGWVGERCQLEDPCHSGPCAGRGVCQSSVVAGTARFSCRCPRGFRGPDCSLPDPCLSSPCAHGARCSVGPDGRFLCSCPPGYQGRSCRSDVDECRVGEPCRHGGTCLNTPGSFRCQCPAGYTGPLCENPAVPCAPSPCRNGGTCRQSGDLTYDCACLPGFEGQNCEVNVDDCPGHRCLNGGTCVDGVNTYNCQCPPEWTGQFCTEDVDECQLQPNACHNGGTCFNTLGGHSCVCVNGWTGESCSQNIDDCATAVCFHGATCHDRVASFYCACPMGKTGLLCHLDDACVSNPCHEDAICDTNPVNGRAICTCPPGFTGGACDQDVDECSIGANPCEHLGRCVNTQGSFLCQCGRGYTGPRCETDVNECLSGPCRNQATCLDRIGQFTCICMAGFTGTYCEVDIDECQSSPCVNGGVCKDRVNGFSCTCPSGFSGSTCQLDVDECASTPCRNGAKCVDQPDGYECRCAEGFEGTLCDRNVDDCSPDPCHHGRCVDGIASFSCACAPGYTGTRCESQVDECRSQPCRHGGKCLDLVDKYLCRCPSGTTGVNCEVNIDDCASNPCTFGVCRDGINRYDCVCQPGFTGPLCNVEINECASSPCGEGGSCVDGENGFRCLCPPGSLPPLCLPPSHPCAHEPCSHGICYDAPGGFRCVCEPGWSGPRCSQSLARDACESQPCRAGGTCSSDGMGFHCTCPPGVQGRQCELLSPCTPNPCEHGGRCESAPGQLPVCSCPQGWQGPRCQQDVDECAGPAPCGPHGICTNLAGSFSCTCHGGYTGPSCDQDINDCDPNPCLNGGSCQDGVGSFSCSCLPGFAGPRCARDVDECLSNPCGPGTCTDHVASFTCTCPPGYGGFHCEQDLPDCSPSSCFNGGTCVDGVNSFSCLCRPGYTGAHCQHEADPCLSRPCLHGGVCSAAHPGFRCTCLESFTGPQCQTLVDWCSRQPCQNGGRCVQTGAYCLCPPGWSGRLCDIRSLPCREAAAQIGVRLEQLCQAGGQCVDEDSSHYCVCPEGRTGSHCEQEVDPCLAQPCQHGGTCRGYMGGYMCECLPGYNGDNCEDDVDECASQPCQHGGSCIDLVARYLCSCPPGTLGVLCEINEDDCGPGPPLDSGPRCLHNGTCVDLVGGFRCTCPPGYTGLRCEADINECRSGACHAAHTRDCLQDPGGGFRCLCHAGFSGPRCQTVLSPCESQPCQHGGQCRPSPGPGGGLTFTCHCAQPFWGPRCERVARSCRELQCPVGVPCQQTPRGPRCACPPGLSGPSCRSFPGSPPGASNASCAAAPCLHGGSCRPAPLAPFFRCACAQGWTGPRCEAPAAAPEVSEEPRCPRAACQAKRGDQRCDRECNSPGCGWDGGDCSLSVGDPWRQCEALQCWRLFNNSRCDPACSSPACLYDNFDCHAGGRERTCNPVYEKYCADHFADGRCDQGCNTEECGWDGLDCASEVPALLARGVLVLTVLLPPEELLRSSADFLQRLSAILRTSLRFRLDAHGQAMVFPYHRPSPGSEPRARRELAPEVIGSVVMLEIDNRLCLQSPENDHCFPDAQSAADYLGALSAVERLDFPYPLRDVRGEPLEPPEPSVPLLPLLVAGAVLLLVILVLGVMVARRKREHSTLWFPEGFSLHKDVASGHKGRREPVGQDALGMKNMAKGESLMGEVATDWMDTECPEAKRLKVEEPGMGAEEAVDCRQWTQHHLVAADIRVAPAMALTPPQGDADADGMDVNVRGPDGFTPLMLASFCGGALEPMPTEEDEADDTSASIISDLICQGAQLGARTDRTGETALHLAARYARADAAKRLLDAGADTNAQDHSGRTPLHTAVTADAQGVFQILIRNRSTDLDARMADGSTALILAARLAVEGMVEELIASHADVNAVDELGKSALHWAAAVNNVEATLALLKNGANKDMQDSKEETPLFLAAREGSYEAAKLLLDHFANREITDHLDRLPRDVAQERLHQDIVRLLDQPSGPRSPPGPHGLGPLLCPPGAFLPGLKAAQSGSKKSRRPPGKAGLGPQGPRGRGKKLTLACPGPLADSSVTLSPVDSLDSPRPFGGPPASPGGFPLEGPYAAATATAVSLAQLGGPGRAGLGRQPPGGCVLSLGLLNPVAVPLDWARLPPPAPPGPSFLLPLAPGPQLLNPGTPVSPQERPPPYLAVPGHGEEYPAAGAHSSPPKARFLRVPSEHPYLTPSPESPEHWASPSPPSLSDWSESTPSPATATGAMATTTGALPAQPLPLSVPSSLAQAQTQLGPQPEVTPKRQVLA", "experiment": "NOTCH3 binders on small-molecule microarray, primary screen, biochemical, 635/667 nm fluorescence (AID 1096)", "conditions": "NOTCH3 binding, 635 nm fluorescence, higher = more signal", "values": [
      {"smiles": "COc1ccc([Si](C)(C)[C@H]2[C@H](CC(=O)N3CCC[C@H]3CO)O[C@@]3(C(=O)N(Cc4cccc(N5C(=O)COc6ccccc65)c4)c4ccccc43)[C@@H]2C)cc1", "composite z-score": 1.14},
      {"smiles": "CC(=O)OC[C@H]1O[C@H](C#CCCCc2ccccc2)C=C[C@@H]1OC(C)=O", "composite z-score": 0.389},
      {"smiles": "CC(C)[C@H](NC(=O)OC(C)(C)C)[C@@H](O)CC(=O)OC(C)(C)C", "composite z-score": -0.904},
      {"smiles": "COCCCNC(=O)[C@]1(CCC(=O)OC(C)(C)C)N=C(c2ccc(OCCCO)cc2)O[C@@H]1c1ccccc1N=[N+]=[N-]", "composite z-score": 1.11},
      {"smiles": "C[C@@H]1C=CCC(=O)OC[C@H](C)C(=O)N[C@@H](C)C(=O)OC1", "composite z-score": 0.254},
      {"smiles": "COC(=O)[C@@]1(Cc2ccc(F)cc2)[C@H]2c3cc(C(=O)N(C)C)n(Cc4ccc(OC)c(OC)c4)c3C[C@H]2CN1C(=O)c1ccccc1", "composite z-score": -0.309},
      {"smiles": "CCCCCN1CC=CC23O[C@@H]4C=CCOC(=O)[C@@H]4[C@H]2C(=O)N(CCCCCCO)[C@@H]3C1=O", "note": "(stereo not given in full)", "composite z-score": -0.973},
      {"smiles": "COc1ccc(O[C@H]2C=C[C@@H](c3ccccc3)O[C@@H]2COC(=O)CCC(C)=NO[C@H](C)c2cn([C@@H]3COC[C@H]3O)nn2)cc1", "composite z-score": 0.942},
      {"smiles": "C#C[C@@H]1Oc2ccccc2S(=O)(=O)N2CCC[C@H]12", "composite z-score": -0.176},
      {"smiles": "CC(C)(C)OC(=O)CC[C@]1(C(N)=O)COC(c2ccc(OCCCO)cc2)=N1", "composite z-score": 0.849},
      {"smiles": "COc1ccc(O[C@H]2C=C[C@@H](c3ccccc3)O[C@@H]2COC(=O)CCC(C)=NOC[C@@H](C)[C@H](OCc2ccccc2)C(C)C)cc1", "composite z-score": -1.03},
      {"smiles": "Cc1ccc(F)cc1S(=O)(=O)N[C@@H]1CCN(Cc2ccc(CC(C)C)cc2)C1", "composite z-score": -0.734},
      {"smiles": "CCc1cc2c(nc1CC)CCN(CCC(C)=NOC(C)CN1CCCc3nc(C)c(C)cc31)C2", "note": "(stereo not given)", "composite z-score": 0.986},
      {"smiles": "Cc1ccc(S(=O)(=O)N[C@@H]2COC(=O)[C@H](C)COC(=O)CC=C[C@H]2C)cc1", "composite z-score": 0.566},
      {"smiles": "O=C1C[C@@H](O)[C@@H](O)[C@@H]2[C@@H]3C(=O)N(Cc4ccc5c(c4)OCO5)C(=O)[C@@H]3CC[C@@H]12", "composite z-score": 1.12},
      {"smiles": "CN1C(=O)[C@@]2(CCC(=O)OC(C)(C)C)N=C(c3ccc(OCCCO)cc3)O[C@H]2c2ccccc21", "composite z-score": 0.736},
      {"smiles": "COCCOC(=O)N1C(=O)[C@@]2(c3cc(C#CC4(O)CCCCCC4)ccc31)[C@H](C(=O)N1CCN(c3ncccn3)CC1)[C@H]1C(=O)O[C@H](c3ccccc3)[C@H](c3ccccc3)N1[C@@H]2c1ccc(OCCO)cc1", "composite z-score": 1.08},
      {"smiles": "CCOC(=O)[C@H](CC(C)C)NC(=O)CCC1CC(OC(=O)NCc2cccc3ccccc23)CC2(CCCC(COC(=O)NCCc3ccccc3OC)O2)O1", "note": "(stereo not given in full)", "composite z-score": 0.957},
      {"smiles": "COC(=O)[C@H](C)NC(=O)CCC1CC(OC(=O)NCc2cccc3ccccc23)CC2(CCCC(COC(=O)NCCc3ccc(Cl)cc3)O2)O1", "note": "(stereo not given in full)", "composite z-score": 1.13},
      {"smiles": "O[C@@H](Cc1ccccc1)[C@H]1C2C=CCCC(c3ccccc3)=C2CN1Cc1cccc(Cl)c1", "note": "(stereo not given in full)", "composite z-score": 1.12},
      {"smiles": "O=C1[C@H]2[C@H]3[C@H](O)[C@H](O)CC(=NO[C@@H]4O[C@H](CO)[C@@H](O)[C@H](O)[C@H]4O)[C@@H]3CC[C@H]2C(=O)N1Cc1ccccc1", "composite z-score": 0.433},
      {"smiles": "COCCOC(=O)N1C(=O)[C@@]2(c3cc(C#CCNC(N)=O)ccc31)[C@H](c1ccccc1OCCO)N1[C@H](c3ccccc3)[C@H](c3ccccc3)OC(=O)[C@H]1[C@@H]2C(=O)N1CCN(c2ncccn2)CC1", "composite z-score": 0.572},
      {"smiles": "O=C1[C@H]2[C@H]3[C@H](O)[C@H](O)CC(=NO[C@@H]4O[C@H](CO)[C@@H](O)[C@H](O)[C@H]4O)[C@H]3CC[C@H]2C(=O)N1Cc1ccccc1", "composite z-score": 0.669},
      {"smiles": "CC(C)(C)N1C(=O)[C@H]2[C@H]3[C@H](O)[C@H](O)CC(=NO[C@@H]4O[C@H](CO)[C@@H](O)[C@H](O)[C@H]4O)[C@@H]3CC[C@H]2C1=O", "composite z-score": 0.794},
      {"smiles": "O=C1[C@H]2[C@H]3[C@H](O)[C@H](O)CC(=NO[C@@H]4O[C@H](CO)[C@@H](O)[C@H](O)[C@H]4O)[C@H]3CC[C@H]2C(=O)N1C1CCCCC1", "composite z-score": 0.308},
      {"smiles": "CC[C@@H](c1ccccc1)n1c(=O)n2n(c1=O)[C@H]1[C@H](O)[C@@H]3O[C@@H]3C(=NOCC(C)C)[C@H]1CC2", "composite z-score": 0.586},
      {"smiles": "CCCC[C@@H](O)C1=C(C)C[C@H]2C(=O)N(Cc3ccccc3)C(=O)[C@H]2[C@H]1CO", "composite z-score": 0.15},
      {"smiles": "CC(C)=C1C(=O)C(c2ccccc2)=C2CN3C(=O)N(CCc4ccccc4)C(=O)[C@]3(Cc3ccc(F)cc3)[C@H]21", "composite z-score": -1.3},
      {"smiles": "N#Cc1ccc(NN2C(C(O)c3cc(C(F)(F)F)cc(C(F)(F)F)c3)C=CC3C(=O)N(c4ccccc4)C(=O)C32)cc1", "note": "(stereo not given)", "composite z-score": 1.05},
      {"smiles": "[N-]=[N+]=NCc1ccccc1[C@@H]1OC(c2ccc(OCCCO)cc2)=N[C@]1(Cc1ccccc1)C(=O)N1CCOCC1", "composite z-score": 1.11},
      {"smiles": "CC(CCN1CCCCc2nc(C)c(C)cc21)=NOC(C)CN1CCCCc2nc(C)c(C)cc21", "note": "(stereo not given)", "composite z-score": 1.07},
      {"smiles": "O=C(NN=C1C[C@@H](O)[C@@H](O)[C@@H]2[C@@H]3C(=O)N(c4cccc(Oc5ccccc5)c4)C(=O)[C@@H]3CC[C@H]12)OCc1ccccc1", "composite z-score": 0.305},
      {"smiles": "CCOC(=O)CCN1C(=O)[C@H]2[C@H]3[C@H](O)[C@H](O)CC(=O)[C@H]3CC[C@H]2C1=O", "composite z-score": 0.295},
      {"smiles": "O=C1O[C@@H](c2ccccc2)[C@@H](c2ccccc2)N2[C@@H](c3ccc(OCCO)cc3)[C@]3(C(=O)Nc4ccc(C#CCCO)cc43)[C@@H](C(=O)N3CCCCCCC3)[C@H]12", "composite z-score": 1.08},
      {"smiles": "c1ccc(C2NCCc3c2[nH]c2ccccc32)cc1", "note": "(stereo not given)", "composite z-score": -0.246}
    ]}
  ]
}
